# Results taken from PubChem BioAssay (NCATS).
# Values joined by “and” are separate entries in the source; they are usually repeats but may differ in a detail not shown here. Identical values can stand only once. Inconclusive results are not listed. Where a call stands in place of a potency, no number is given. Active and inactive are the calls of the source. Calls come from the whole dose curve.
# Columns and labels:
# [1] = Cytotoxicity counterscreen for inhibitors of SARS-CoV-2 cell entry (AID 1645845); note: nearly all actives have a fitted effect of over 50% in size
# Procedure, shortened: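 Counterscreen run in the same HEK293-ACE2 line as the pseudotyped-particle entry assay, without particles. Viability after 48 h at 37 C was read as ATP luminescence, scaled between cell-containing and cell-free wells.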
# [2] = Primary qHTS to identify inhibitors of SARS-CoV-2 cell entry (AID 1645846); details: activity change, negative = inhibition: at 57.1 µM (top of the series) unless noted; note: nearly all actives have a fitted effect of over 45% in size; note: potency is the fitted concentration of half-maximal effect
# Procedure, shortened: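 Entry measured by luciferase signal 48 h after adding SARS-CoV-2-S pseudotyped MLV particles to HEK293-ACE2 cells preincubated 1 h with compounds. Normalisation: bald particles and spike particles.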
# [3] = VSVG counterscreen qHTS to identify inhibitors of SARS-CoV-2 cell entry (AID 1645847); note: nearly all actives have a fitted effect of over 65% in size; note: potency is the fitted concentration of half-maximal effect
# Procedure, shortened: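 Luminescence read after 48 h infection at 37 C with VSV-G-pseudotyped MLV particles, following 1 h compound exposure of Expi293F cells stably expressing human ACE2; scaled between bald particle and VSV-G particle wells.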
SMILES,Potency [1],Potency [2],"activity change, negative = inhibition [2]",Potency [3]
C[C@H]1C[C@H]2[C@@H]3CCC4=CC(=O)C=C[C@]4(C)[C@H]3C(=O)C[C@]2(C)[C@@]1(O)C(=O)CO,inactive,inactive,4.44%,–
c1ccc([C@H]2CN3CCSC3=N2)cc1,inactive,inactive,-16.1%,–
CC(C)NCCCC1(C(N)=O)c2ccccc2-c2ccccc21,inactive,inactive,–,–
OC[C@H]1O[C@@H](O[C@@H]2[C@@H](CO)O[C@](O)(CO)[C@H]2O)[C@H](O)[C@@H](O)[C@H]1O,inactive,inactive,-4.13%,–
CCCCNc1cc(C(=O)O)cc(S(N)(=O)=O)c1Oc1ccccc1,inactive,inactive,-16.4%,–
NCCc1cnc[nH]1,inactive,inactive,0.209%,–
CCC(=O)O[C@]1(C(=O)CCl)[C@@H](C)C[C@H]2[C@@H]3CCC4=CC(=O)C=C[C@]4(C)[C@@]3(F)[C@@H](O)C[C@@]21C,inactive,inactive,-9.65%,–
C#C[C@]1(O)CC[C@H]2[C@@H]3[C@H](C)CC4=C(CCC(=O)C4)[C@H]3CC[C@@]21C,inactive,inactive,-14.1%,–
O=C(NC1CCN(CCc2c[nH]c3ccccc23)CC1)c1ccccc1,–,–,-25.8%,–
CCN[C@H]1C[C@H](C)S(=O)(=O)c2sc(S(N)(=O)=O)cc21,inactive,inactive,-17.9%,–
CC(C)OC(=O)C(C(=O)OC(C)C)=C1SC=CS1,inactive,inactive,-9.44%,–
C[C@@H]1C[C@H]2[C@@H]3CCC4=CC(=O)C=C[C@]4(C)[C@@]3(Cl)[C@@H](O)C[C@]2(C)[C@@]1(OC(=O)c1ccco1)C(=O)CCl,inactive,–,-22.6%,–
C[C@@H]1C[C@@H]([C@H](O)CC2CC(=O)NC(=O)C2)C(=O)[C@@H](C)C1,–,2.51 µM (active),–,–
CC(C(O)c1ccccc1)N(C)CCOC(c1ccccc1)c1ccccc1 (configuration not stated),inactive,–,–,21.5 µM (active)
CCCCCCCCCCCCCCCCC(C(=O)O)C(O)(CC(=O)O)C(=O)O (configuration not stated),inactive,–,–,inactive
O=S(=O)(c1cccc2cnccc12)N1CCCNCC1,inactive,inactive,-0.418%,–
COc1cccc2c1C(=O)c1c(O)c3c(c(O)c1C2=O)C[C@@](O)(C(C)=O)C[C@@H]3O[C@H]1C[C@H](N)[C@H](O)[C@H](C)O1,–,–,-92.1% and -98%,–
COc1ccc2[nH]c(S(=O)Cc3ncc(C)c(OC)c3C)nc2n1 (configuration not stated),inactive,inactive,-10.1%,–
CCOC(=O)C(C)(C)Oc1ccc(Cl)cc1,inactive,inactive,-63%,12.1 µM (active)
CC(=O)O[C@H]1C[C@@H]2CC[C@@H]3[C@H](CC[C@@]4(C)[C@H]3C[C@H]([N+]3(C)CCCCC3)[C@@H]4OC(C)=O)[C@@]2(C)C[C@@H]1N1CCCCC1,–,–,-7.24%,–
O=c1c(-c2ccccc2)c1-c1ccccc1,–,31.6 µM (active),–,–
O=c1oc2c(O)c(O)cc3c(=O)oc4c(O)c(O)cc1c4c23,inactive,inactive,-5.97% [at 27.1 µM],–
COc1ccc(-c2nc3ccc(C4=NNC(=O)CC4C)cc3[nH]2)cc1 (configuration not stated),–,–,-33%,–
COC(=O)Nc1nc2ccc(S(=O)c3ccccc3)cc2[nH]1 (configuration not stated),inactive,–,–,24.1 µM (active)
C1CCC(C(CC2CCCCN2)C2CCCCC2)CC1 (configuration not stated),–,12.6 µM (active) and 17.8 µM (active),–,–
